Many of the other results were omitted from the sample, so hits are more common in it than they were.
AMA1-RON2 inh: inhibitors of Plasmodium falciparum AMA1-RON2 interaction. AlphaScreen AMA1-biotinylated RON2 peptide binding. Potency, µM (series often up to 58.2 µM), hits mostly inhibitors. 0.2% of 360,000 active. AID 720542; active = well fitted inhibition curve with a large enough effect; inconclusive = small, poorly fitted or top-dose-only effect; inactive = no such curve, though single readings can be large or run the other way; also: nearly all actives have a fitted effect of over 45% in size
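AMA1 (3D7) with his tag at 25 nM final met compounds first, then biotinylated RON2 peptide at 25 nM; detection used donor plus acceptor beads, 10 µg/mL apiece, read by AlphaScreen after 30 min at room temperature.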
LASV entry inh: inhibitors of Lassa virus binding or cell entry; Lassa virus pseudotype entry inhibition, cell reporter; Potency, µM (series often up to 37.9 µM), actives largely listed as inhibitors; 1.2% of 300,000 active; calls by dose curve; tested in HEK293 cells; also: nearly all actives have a fitted effect of over 50% in size
Shiga toxin inh: Shiga toxin inhibition; Vero cells, Shiga toxin protein synthesis inhibition reporter; 9.2% of 290,000 active; inhibition, % at 38.7 µM; in the data active = inhibition mostly above about 28%, no sharp cut-off; inactive = mostly below about 43%
Cycloheximide cs: affects cycloheximide protein synthesis inhibition readout, counter-screen; max response, %; cell reporter, cycloheximide protein synthesis inhibition counterscreen; 12% of 300,000 active; in the data active = max response mostly above about 13%, no sharp cut-off; inactive = mostly below about 14%; also: read at 38.3 µM for the half of the compounds with a filed dose
Marburg entry inh: blocks Marburg virus binding to or entry into cells. Marburg virus pseudotyped entry inhibition, cell reporter. Potency, µM (series often up to 37.8 µM), hits mostly inhibitors. 1.8% of 300,000 active. AID 540276; calls by dose curve; tested in HEK293 cells
Each line names hits and unclear results; the compound was inactive in the other large screens.

Cc1ccc(-c2cc(C3C4C=CCCC4(C)C(=O)N3Cc3ccccc3)ccc2F)cc1 (stereo not given)	none (no result: AMA1-RON2 inh, LASV entry inh, Marburg entry inh)
O=C(CCSc1ccc(Cl)cc1)N1CCOCC1	Shiga toxin inh 53, Cycloheximide cs 29, Marburg entry inh inconclusive
Cc1ccc(C)c(N2CCN(c3ccc([N+](=O)[O-])cn3)CC2)c1	none (no result: LASV entry inh, Marburg entry inh)
CC(C)C(=O)N1CCN(c2ccc(NC(=O)c3ccc([N+](=O)[O-])o3)cc2)CC1	Cycloheximide cs 40
NC(=O)N/N=C\c1cc(Br)ccc1O	none
CC1=C/C(=N\NC(=O)c2cccs2)CC(C)(C)C1	none
O=S(=O)(O)c1ccc(O)c2cc(Nc3ccccc3)ccc12	AMA1-RON2 inh 3.2µM, Marburg entry inh inconclusive (no result: Shiga toxin inh, Cycloheximide cs)
CN(C(=S)NC(=O)c1ccccc1)C1CCCCC1	Shiga toxin inh 33.8, Cycloheximide cs 14.6 (no result: LASV entry inh, Marburg entry inh)
O=C(NC(C(=O)c1ccccc1)N1CCCCCC1)c1ccco1 (stereo not given)	Marburg entry inh inconclusive
CC(=O)NCCOC(=O)c1nn(Cc2ccccc2)c(=O)c2ccccc12	none (no result: LASV entry inh)
CC(=O)Nc1ccc(Oc2sc(C(=O)c3ccccc3)c(N)c2C#N)cc1	LASV entry inh 0.891µM, Marburg entry inh inconclusive
CC(C)c1ccc(NC(=O)C(=O)C2C(=O)Nc3ccccc32)cc1 (stereo not given)	none (no result: LASV entry inh, Marburg entry inh)
O=c1c(-c2ccc(O)cc2)coc2cc(OC3OC(CO)C(O)C(O)C3O)cc(O)c12 (stereo not given)	LASV entry inh inconclusive, Shiga toxin inh 68, Cycloheximide cs 22, Marburg entry inh inconclusive
CCC(=O)NC(=S)Nc1cccc(NC(=O)CC)c1	LASV entry inh inconclusive
Oc1c(/C=N/c2ncn[nH]2)ccc2ccccc12	Shiga toxin inh 66, Cycloheximide cs 27
O=C(COC(=O)c1ccccc1Br)Nc1ccc2[nH]c(=O)[nH]c2c1	LASV entry inh inconclusive (no result: Shiga toxin inh, Cycloheximide cs)
Cc1ccc(C)c(NC(=O)C2CCCN(c3cnccn3)C2)c1 (stereo not given)	none (no result: LASV entry inh, Marburg entry inh)
Nn1c(COc2cccc(Cl)c2)nc2ccccc2c1=O	Shiga toxin inh 75, Cycloheximide cs 38
CC(=O)OC1CC(OC2C(O)CC(OC3C(O)CC(OC4CCC5(C)C(CCC6C5CCC5(C)C(C7=CC(=O)OC7)CCC65O)C4)OC3C)OC2C)OC(C)C1OC1OC(CO)C(O)C(O)C1O (stereo not given)	LASV entry inh 0.1µM, Marburg entry inh inconclusive (no result: Shiga toxin inh, Cycloheximide cs)
O=C1c2ccccc2C(=O)C1c1ccc2ccccc2n1	LASV entry inh 5.8µM, Shiga toxin inh 78.5, Cycloheximide cs 34.3, Marburg entry inh inconclusive
CCOC(=O)c1c(C)oc2c1c(CN1CCN(C(=O)OCC)CC1)c(O)c1ccccc12	AMA1-RON2 inh inconclusive, Shiga toxin inh 104, Cycloheximide cs 71
Cc1cc(C)cc(N(CCC#N)C(=O)CSc2ncnc3sccc23)c1	none (no result: Shiga toxin inh, Cycloheximide cs)
CN(c1ccc(C(=O)Nc2ccc3c(c2)OCO3)cc1)S(C)(=O)=O	Shiga toxin inh 61.8, Cycloheximide cs 33.2 (no result: LASV entry inh, Marburg entry inh)
O=C(Nc1nccs1)c1csc2c1CCCC2	LASV entry inh inconclusive, Shiga toxin inh 88, Cycloheximide cs 36, Marburg entry inh inconclusive
Cc1ccc(-c2nc(N)sc2C)cc1	Shiga toxin inh 33, Cycloheximide cs 15 (no result: LASV entry inh, Marburg entry inh)
O=[N+]([O-])c1cccc(N/N=C/c2cccc(O)c2O)c1	Shiga toxin inh 85, Cycloheximide cs 40, Marburg entry inh inconclusive
CN(C)c1cccc(C(=O)OCCCC(=O)c2ccc(F)cc2)c1	AMA1-RON2 inh inconclusive (no result: Shiga toxin inh, Cycloheximide cs)
Cc1cc(C(=O)N/N=C/c2cccc3ccccc23)c(C)o1	Cycloheximide cs 29, Marburg entry inh 7.9µM
O=C(/C=C/c1cccc(Oc2ccccc2)c1)N1CCOCC1	Shiga toxin inh 86, Cycloheximide cs 34 (no result: LASV entry inh, Marburg entry inh)
COc1ccc(C(C)(NC(C)=O)c2nc(-c3cnc4ccccc4c3)cs2)cc1 (stereo not given)	none (no result: LASV entry inh, Shiga toxin inh, Cycloheximide cs, Marburg entry inh)
COc1cc(/C=N/NC(=O)c2cccc([N+](=O)[O-])c2)ccc1OCc1ccccc1	none
O=C1C2C3CCC(C3)C2C(=O)N1c1ccc(OS(=O)(=O)c2ccccc2)cc1 (stereo not given)	LASV entry inh inconclusive, Shiga toxin inh 78, Cycloheximide cs 33, Marburg entry inh inconclusive
CCCCOc1ccc2c(c1)/C(=C(\C(Cl)=C(Cl)Cl)[N+](=O)[O-])N2	none
O=C1/C(=C/c2ccco2)CCc2ccccc21	LASV entry inh inconclusive, Shiga toxin inh 61, Cycloheximide cs 77, Marburg entry inh inconclusive
CCC1Oc2ccc(C)cc2N(CC(=O)N2CCN(c3ccccc3OC)CC2)C1=O (stereo not given)	none (no result: AMA1-RON2 inh, Shiga toxin inh, Cycloheximide cs, Marburg entry inh)
Cc1cccc(NC(=O)CN2CCN(C(=O)CN3C(=O)NC4(CCCCC4C)C3=O)CC2)c1C (stereo not given)	none (no result: LASV entry inh, Shiga toxin inh, Cycloheximide cs, Marburg entry inh)
C[S@@](=O)CCCCN=C=S	Cycloheximide cs 57 (no result: AMA1-RON2 inh, LASV entry inh, Marburg entry inh)
O=C(NCc1cccc(Cl)c1)C1CCCN(c2ncnc3onc(-c4ccc(F)cc4)c23)C1 (stereo not given)	none (no result: AMA1-RON2 inh, Shiga toxin inh, Cycloheximide cs, Marburg entry inh)
Cc1cccc(NC(=O)c2ccc(-n3c(C)nnc3C)cc2)c1	none (no result: AMA1-RON2 inh, Shiga toxin inh, Cycloheximide cs, Marburg entry inh)
Cc1cnc(NC(=O)COc2ccccc2Cl)s1	LASV entry inh 1.8µM, Marburg entry inh 2.3µM
O=C(COC(=O)/C=C/c1cccc(F)c1)NC1CCCCCC1	none (no result: Shiga toxin inh, Cycloheximide cs)
Nc1nc(-c2ccccc2Br)cs1	LASV entry inh inconclusive
O=C(O)c1ccccc1OCc1nc2ccccc2s1	LASV entry inh inconclusive, Shiga toxin inh 110.3, Cycloheximide cs 64.5
O=C(c1ccc(F)cc1)c1cc2ccccc2o1	LASV entry inh inconclusive, Shiga toxin inh 41, Cycloheximide cs 26
COc1cccc(CNC(=O)Cn2nc(C)n3c(cc4cc(C)ccc43)c2=O)c1OC	none (no result: AMA1-RON2 inh, LASV entry inh, Shiga toxin inh, Cycloheximide cs)
Cc1cccc(C)c1OCc1cc(C(=O)NCC2CCCCC2)no1	none (no result: LASV entry inh, Marburg entry inh)
CCOC(=O)N1CCN(c2ncnc3c2[nH]c2ccc(OC)cc23)CC1	LASV entry inh inconclusive, Marburg entry inh 10µM
Cc1cccc(-n2c(=O)c3c(c4cc(C)ccc4n3C)n(CC(=O)NCCC3=CCCCC3)c2=O)c1	none (no result: AMA1-RON2 inh, Shiga toxin inh, Cycloheximide cs, Marburg entry inh)
O=C(CCC1COc2ccccc2O1)N1CCCC1 (stereo not given)	none
Cc1cc(NC(=O)CSc2nnnn2-c2ccccc2)no1	none
C/C(=N\NC(=O)CCn1nnc2ccccc21)c1cccs1	Shiga toxin inh 51, Cycloheximide cs 33
CSc1nnc(CSc2cc(C)nc(N(C)C)n2)o1	none
COC(=O)N1C(=O)[C@](c2ccccc2)(C2CCCC2)N1C(=O)OC	Cycloheximide cs 19 (no result: LASV entry inh, Marburg entry inh)
C/C(=N\NC(=O)c1ccc(N)cc1)C1CC1	LASV entry inh inconclusive, Shiga toxin inh 39, Cycloheximide cs 40
Cc1ccc2nc(-c3ccc(O)c(O)c3)cn2c1	AMA1-RON2 inh 3.5µM, LASV entry inh inconclusive, Marburg entry inh inconclusive (no result: Shiga toxin inh)
CCC(=O)Nc1ccc(C(=O)Nc2cccnc2)cc1	LASV entry inh inconclusive, Shiga toxin inh 37, Cycloheximide cs 15
CCOC(=O)c1sc(NC(=O)CC(C)c2ccccc2)nc1C (stereo not given)	LASV entry inh inconclusive, Marburg entry inh 5.6µM
Cc1ccc(-n2ncc(Cl)c2C(=O)NCc2ccccc2)cc1	Shiga toxin inh 57.6, Cycloheximide cs 42.4 (no result: LASV entry inh, Marburg entry inh)
Cc1ccc(NC(=O)CN(C)C(=O)c2cc3c(s2)CCCCC3)cc1	none (no result: LASV entry inh, Shiga toxin inh, Cycloheximide cs, Marburg entry inh)
COc1ccccc1N1CCN(C(=O)Cn2c(=O)nc(-c3ccccc3)c3cc(Cl)ccc32)CC1	none (no result: AMA1-RON2 inh, Shiga toxin inh, Cycloheximide cs, Marburg entry inh)
O=C(NCc1ccccc1)c1cc(C2CCCN(S(=O)(=O)c3ccccc3)C2)on1 (stereo not given)	none (no result: LASV entry inh, Shiga toxin inh, Cycloheximide cs, Marburg entry inh)
COc1cccc(NC(=O)COC(=O)c2c(F)cccc2Cl)c1	Shiga toxin inh 95, Cycloheximide cs 37, Marburg entry inh inconclusive
C/C(N)=C(/C#N)C(=O)CSc1cc(Cl)ccc1Cl	none
O=C(COc1ccc(Br)cc1)Nc1ccc(C(=O)OC2CCCCC2)cc1	none (no result: AMA1-RON2 inh, Shiga toxin inh, Cycloheximide cs, Marburg entry inh)

Compound activity as filed in PubChem.
